Results filed as inconclusive are left out. Values without a mark were called inactive. Calls come from the whole dose curve; as a rule, active = well fitted inhibition curve with a large enough effect in the repeat runs; inconclusive = weak or mixed curves, or effect the other way; inactive = no such curve, though single readings can be large or run the other way.
% is set by controls: 0 for no effect and ±100 for the full control effect.

The nature of this assay: qHTS assay to identify small molecule antagonists of the retinoic acid receptor (RAR) signaling pathway (AID 1159552; note: nearly all actives have a fitted effect of over 50% in size). As to conditions: C3RL4 RARE luciferase reporter, retinol-stimulated, 6 h; series mostly up to 92.4 µM; activity, negative = inhibition: at the top concentration. From the text:
National Center for Advancing Translational Sciences [NCATS]
NIH Chemical Genomics Center [NCGC]
U.S. Environmental Protection Agency [EPA]
National Institutes of Environmental Health Sciences [NIEHS]
National Toxicology Program [NTP]
U.S. Food and Drug Administration [FDA]
All-trans Retinoic acid (atRA) is the potent natural metabolite of retinol and plays an important role in normal embryonic development and maintenance of cellular phenotype in adult animals. atRA is the activating ligand for the retinoic acid receptors (RARs) which form heterodimers with retinoid X receptors (RXRs) on the retinoic acid response element (RARE). Through activation of the RAR/RXRs nuclear receptors, atRA regulates the transcription of a large number of protein-coding genes and regulatory RNAs. Intracellular levels of atRA are controlled by the retinol signaling pathway (RSP) that regulates the biosynthesis and catabolism of atRA to maintain physiological levels. Chemicals that interfere with the RSP can cause abnormal intracellular levels of atRA and therefore are potential developmental toxicants. To assess compounds for the potential adverse effect on embryonic development through interfering with retinol signaling, a cell-based RARE luciferase reporter gene assay was used. C3RL4 cell line (OARSA/CFSAN/FDA, Laurel, MD) was used to screen Tox21 10K compound library for identifying inhibitors of the RSP.
Tox21 Assay Protocol Summary:
C3RL4 cells were seeded at 1,000/well in 4 uL of assay medium into white solid 1,536-well tissue culture plates (Greiner Bio-One North America Inc. Monroe, NC) using a Multidrop Combi (Thermo Scientific, Waltham, MA) dispenser. After incubation at 37 C and 5% CO2 for an overnight, 23 nL of compounds dissolved in DMSO, positive control or DMSO only were transferred by a Pintool station (Kalypsys, San Diego, CA). One ul of 1 uM (final concentration) of Retinol was added right after the compound addition by using a Flying Reagent Dispenser (FRD) (Aurora Discovery, San Diego, CA). After 6 hr incubation at 37 C and 5% CO2, 5 uL of Amplite Luciferase reagent (AAT Bioquest Inc. Sunnyvale, CA) was added to each assay plate using an FRD. Luminescence was quantified on a ViewLux plate reader (PerkinElmer, Waltham, MA) after 30 min incubation at room temperature.
(In general: Quantitative high-throughput screening tests each substance at several concentrations.)
For `CC(O)CCl` (stereo not given), the “activity, negative = inhibition” value was -0.0487%.
The result for `BrCc1ccc(Br)cc1` reads -9.05%; that for `CCOC(=O)COc1ccc(Cl)cc1Cl`, 11.6%; that for `O=C(Cl)c1ccccc1`, 42%.
Under `O=C1CCCCC1Cl` (stereo not given) stands 20.6%.
On to `CN1COCN(Cc2cnc(Cl)s2)/C1=N\[N+](=O)[O-]`, for which the “activity, negative = inhibition” value was 2.89%.
Under `CCN(CC)C1CCCCC1` stands 6.02%; under `O=C(NC(O)C(Cl)(Cl)Cl)NC(O)C(Cl)(Cl)Cl` (stereo not given), 0.627% [at 42.5 µM]; under `CCOP(=S)(OCC)Oc1ccc(Cl)cc1Cl`, 0.757%.
The result for `CCCCCCCCBr` reads 3.87%; that for `CS(=O)(=O)c1ccc(C(=O)C2C(=O)CCCC2=O)c(Cl)c1COCC(F)(F)F`, 12.4%.
For `CC1NCCOC1c1ccccc1` (stereo not given), the “activity, negative = inhibition” value was 10.9% [at 42.5 µM].
Under `COP(=O)(O)OC` stands -10.3%.
Under `CC(C)(C)NC[C@H](O)c1ccc(O)cc1Cl` stands -3.82% [at 42.5 µM]; under `CCC(C)C(C)(COC(N)=O)COC(N)=O` (stereo not given), 1.25% [at 42.5 µM]; under `CCCCCCC1CCOC1=O` (stereo not given), 18.3%.
The result for `COc1cc(CC(C)N)cc(OC)c1OC` (stereo not given) reads -12.1%; that for `COC1=CC(=O)O[C@@H](/C=C/c2ccccc2)C1`, 171%; that for `S=C=S`, 25.6%.
For `Clc1nc(Cl)nc(Nc2ccccc2Cl)n1`, the “activity, negative = inhibition” value is -6.31%.
The result for `CN(C)C1CCCCC1` reads 19.2%; that for `CCOP(=O)(CN(CCO)CCO)OCC`, -0.774%; that for `CC(C)(C)c1cc(O)ccc1O`, 137%.
In the case of `CCC1(c2ccccc2)C(=O)N(COC)C(=O)N(COC)C1=O`, the “activity, negative = inhibition” value was 13.6% [at 42.5 µM].
As for `CCCOc1nn(C(=O)NS(=O)(=O)c2ccccc2C(=O)OC)c(=O)n1C`, the “activity, negative = inhibition” value was 2.21%.
Under `CCCC[N+](=O)[O-]` stands 28%; under `N=C(N)[Se]`, 36%.
The result for `ClCOCCl` reads 6.62%.
Turning to `Cc1ccc(-c2nc3ccc(C)cn3c2CC(=O)N(C)C)cc1`, the “activity, negative = inhibition” value is 88.4% [at 42.5 µM].
In the case of `C[C@H](N)C(=O)c1ccccc1`, the “activity, negative = inhibition” value is 2.32%.
The result for `CC[C@H](O)C(C[C@H](C)N(C)C)(c1ccccc1)c1ccccc1` reads -22.8%; that for `CCN(CCO)CCn1c(Cc2ccccc2)nc2c1c(=O)n(C)c(=O)n2C`, 0.723% [at 42.5 µM]; that for `O=C(O)c1c(Cl)ccc2cc(Cl)cnc12`, 1.46%.
In the case of `c1cncc([C@@H]2CCCCN2)c1`, the “activity, negative = inhibition” value was 10.8%.
Under `O=C(Cl)OCc1ccccc1` stands -1.33%.
Consider `CCN(CCO)CCO`, for which the “activity, negative = inhibition” value was 20.5%.
The result for `Nc1c(Cl)c(F)nc(OCC(=O)O)c1Cl` reads 7.95%; that for `NC1(c2ccccc2)CCCCC1`, -15.8%.
Under `CCC(C)(C#N)N=NC(C)(C#N)CC` (stereo not given) stands -5.82%; under `CC(C)[N+](C)(CCC(C(N)=O)(c1ccccc1)c1ccccc1)C(C)C`, 6.27% [at 42.5 µM].

The record behind these values is PubChem BioAssay (Tox21).
